Where a name gives a salt, the structure may show the parent alone.
Key:
Details in all cases: compound concentration in added solution (µM; 5 µl added to 20 µl cells): 10; 18 h
A431 [1] = assay: LBPA endosome anti-LBPA integrated intensity (sum per cell), Z-score; higher = more LBPA staining
Method in brief: (§1)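 Duplicate 384-well imaging plates were prepared with 5 µl of 10 µM compound solution per well, and 3,500 HeLa MZ or A431 cells in 20 µl were added on top. Following 18 h of incubation and fixation in 4% PFA, cells received 6C4 anti-LBPA antibody, filipin, propidium iodide and CellTracker green. Four images per well at 20× were segmented in MetaXpress to yield per-cell integrated LBPA or filipin intensity, whole-cell or within LBPA endosomes. These intensities are reported as Z-scores normalised in AcuityXpress.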

HeLa MZ [2] = assay: as above
Method in brief: as §1

A431 [3] = assay: whole-cell filipin (free cholesterol) integrated intensity, Z-score; higher = more cholesterol staining
Method in brief: as §1

HeLa MZ [4] = assay: as above
Method in brief: as §1

A431 [5] = assay: filipin (cholesterol) integrated intensity within LBPA endosomes, Z-score; higher = more cholesterol in LBPA endosomes
Method in brief: as §1

HeLa MZ [6] = assay: as above
Method in brief: as §1

SMILES	LBPA endosome anti-LBPA integrated intensity (z-score) (A431 [1])	LBPA endosome anti-LBPA integrated intensity (z-score) (HeLa MZ [2])	whole-cell filipin (z-score) (A431 [3])	whole-cell filipin (z-score) (HeLa MZ [4])	filipin (z-score) (A431 [5])	filipin (z-score) (HeLa MZ [6])
CC[N+](C)(CC)CCC[n+]1c(-c2ccccc2)c2cc(N)ccc2c2ccc(N)cc21 [Propidium iodide]	-0.615	-1.77	-0.548	-0.836	-0.56	-0.527
COc1ccc(C2CNC(=O)C2)cc1OC1CCCC1 (centres undefined) [Rolipram]	-0.493	-0.432	-0.586	-0.445	-0.453	-0.525
CO[C@H]1/C=C/O[C@@]2(C)Oc3c(C)c(O)c4c(O)c(c(/C=N/N5CCN(C)CC5)c(O)c4c3C2=O)NC(=O)/C(C)=C\C=C\[C@H](C)[C@H](O)[C@@H](C)[C@@H](O)[C@@H](C)[C@H](OC(C)=O)[C@@H]1C [Rifampicin]	-0.422	-0.231	-0.651	-0.372	-0.402	-0.338
Nc1nc(N)nc(-c2cc(Cl)ccc2Cl)n1 [Irsogladine maleate]	-0.232	0.679	-0.0416	0.316	-0.334	-0.292
O=c1cc(-c2ccc(O)c(O)c2)oc2cc(O)cc(O)c12 [Luteolin]	-0.401	0.459	-0.523	-0.0366	-0.468	-0.425
O=C(O)CCC(=O)Nc1ccc(S(=O)(=O)Nc2nccs2)cc1 [Succinylsulfathiazole]	-0.428	-0.709	-0.288	-0.818	-0.463	-0.508
CC[C@]12CCCN3CCc4c(n(c5ccccc45)C(=O)C1)[C@@H]32 [Eburnamonine (-)]	-0.525	-1.3	-0.836	-2.15	-0.422	-0.458
Cc1cc(NS(=O)(=O)c2ccc(N)cc2)no1 [Sulfamethoxazole]	-0.371	-0.141	-0.446	-0.158	-0.446	-0.3
CC(C)NCC(O)COc1ccc(CCOCC2CC2)cc1 (centres undefined) [Betaxolol hydrochloride]	2.57	2.19	0.139	-0.283	0.614	0.292
COc1ncnc(NS(=O)(=O)c2ccc(N)cc2)c1OC [Sulfadoxine]	-0.426	-0.662	0.0314	-0.436	-0.379	-0.505
CCOC(=O)[N-]c1c[n+](N2CCOCC2)no1 [Molsidomine]	-0.56	0.0751	-0.59	-0.136	-0.558	-0.532
Cc1cccc(C)c1NC(=O)C(C)N (centres undefined) [Tocainide hydrochloride]	-0.343	-0.526	0.139	-0.393	-0.431	-0.603
O=C1O[C@H]([C@@H](O)CO)C(O)=C1O [Ascorbic acid]	-0.608	-0.991	-0.369	0.278	-0.529	-0.527
CC(=O)N(CC(C)C(=O)O)c1c(I)cc(I)c(N)c1I (centres undefined) [Iocetamic acid]	-0.0668	-0.0236	-0.0512	0.178	-0.262	-0.476
CC(=O)Oc1cccc2c1C(=O)c1c(OC(C)=O)cc(C(=O)O)cc1C2=O [Diacerein]	-0.503	-0.299	-0.484	0.525	-0.459	-0.327
NC1CCN(c2c(F)cc3c(=O)c(C(=O)O)cn(C4CC4)c3c2Cl)C1 (centres undefined) [Clinafloxacin]	-0.36	0.512	-0.328	-0.333	-0.437	-0.286
CC(C)(C)NC(=O)[C@@H]1C[C@@H]2CCCC[C@@H]2CN1C[C@@H](O)[C@H](Cc1ccccc1)NC(=O)[C@H](CC(N)=O)NC(=O)c1ccc2ccccc2n1 [Saquinavir mesylate]	0.938	0.684	1.12	0.276	0.903	0.906
CCN(CC)CCCC(C)Nc1ccnc2cc(Cl)ccc12 (centres undefined) [Chloroquine diphosphate]	3.38	2.38	0.0406	0.105	0.896	1.26
CC(CNC1CCCCC1)OC(=O)c1ccccc1 (centres undefined) [Hexylcaine hydrochloride]	-0.125	-0.0338	-0.478	-0.747	-0.345	-0.436
CCCc1cc(=O)[nH]c(=S)[nH]1 [Propylthiouracil]	-0.571	-0.555	-0.7	-0.496	-0.538	-0.457
CCC1=C(C)CN(C(=O)NCCc2ccc(S(=O)(=O)NC(=O)N[C@H]3CC[C@H](C)CC3)cc2)C1=O [Glimepiride]	-0.623	-0.491	-0.412	-0.0517	-0.467	-0.486
O=C(NCC(O)CO)c1c(I)c(C(=O)NCC(O)CO)c(I)c(N(CCO)C(=O)CO)c1I (centres undefined) [Ioversol]	-0.561	-1.26	-0.43	-0.621	-0.499	-0.701

SMILES	LBPA endosome anti-LBPA integrated intensity (z-score) (A431 [1])	LBPA endosome anti-LBPA integrated intensity (z-score) (HeLa MZ [2])	whole-cell filipin (z-score) (A431 [3])	whole-cell filipin (z-score) (HeLa MZ [4])	filipin (z-score) (A431 [5])	filipin (z-score) (HeLa MZ [6])
COc1cc2nc(N3CCN(C(=O)C4COc5ccccc5O4)CC3)nc(N)c2cc1OC (centres undefined) [Doxazosin mesylate]	3.8	3.08	2.89	1.62	2.83	2.39
C#CCN(C)Cc1ccccc1 [Pargyline hydrochloride]	-0.443	-0.371	-0.77	-0.65	-0.469	-0.441
Cc1cccc(N(C)C(=S)Oc2ccc3ccccc3c2)c1 [Tolnaftate]	0.133	0.375	-0.581	-0.535	-0.301	-0.655
CCC(NC(C)C)C(O)c1ccc(O)c(O)c1 (centres undefined) [Isoetharine mesylate salt]	-0.174	0.0426	0.269	-0.32	-0.45	-0.32
Cc1c(N(C)CS(=O)(=O)O)c(=O)n(-c2ccccc2)n1C [Dipyrone]	-0.646	-1.3	-0.336	-0.214	-0.539	-0.551
NC(=O)c1cc[n+](CC2=C(C(=O)[O-])N3C(=O)[C@@H](NC(=O)[C@@H](c4ccccc4)S(=O)(=O)O)[C@H]3SC2)cc1 [Cefsulodin sodium salt]	-0.471	-0.634	-0.331	-0.0382	-0.357	-0.398
CCCCOc1ccc(CC(=O)NO)cc1 [Bufexamac]	-0.196	-0.501	-0.337	-0.569	-0.313	-0.483
CNNCc1ccc(C(=O)NC(C)C)cc1 [Procarbazine hydrochloride]	-0.593	-1.08	-0.286	-0.325	-0.487	-0.664
CN1CCc2cccc3c2[C@H]1Cc1ccc(O)c(O)c1-3 [R(-) Apomorphine hydrochloride hemihydrate]	2.19	0.867	-0.55	-1.57	0.31	-0.107
CNCCCC1c2ccccc2C=Cc2ccccc21 [Protriptyline hydrochloride]	2.36	2.29	1.72	0.684	2.34	2.5
Cc1cn([C@H]2C=C[C@@H](CO)O2)c(=O)[nH]c1=O [Stavudine]	-0.301	0.24	0.0526	0.186	-0.48	-0.475
CC1(C)S[C@@H]2[C@H](NC(=O)[C@H](N)c3ccccc3)C(=O)N2[C@H]1C(=O)OC1OC(=O)c2ccccc21 (some centres undefined) [Talampicillin hydrochloride]	-0.446	0.322	-0.121	0.482	-0.392	-0.35
CCN(CC)CCOc1ccc(C(=C(Cl)c2ccccc2)c2ccccc2)cc1 [Clomiphene citrate (Z,E)]	1.86	0.54	0.0851	1.03	2.72	3.06
COc1c(O[C@@H]2O[C@H](CO)[C@@H](O)[C@H](O)[C@H]2O)cc2c(c1OC)-c1ccc(SC)c(=O)cc1[C@@H](NC(C)=O)CC2 [Thiocolchicoside]	-0.551	-0.233	-0.589	-0.789	-0.477	-0.471
CN1C(C(=O)Nc2ccccn2)=C(O)c2ccccc2S1(=O)=O [Piroxicam]	-0.541	-0.331	-0.896	-1.08	-0.561	-0.694
CC(=O)OCC1=C(C(=O)O)N2C(=O)[C@@H](NC(=O)Cc3cccs3)[C@H]2SC1 [Cephalothin sodium salt]	-0.468	-0.884	-0.46	-0.115	-0.456	-0.652
Cn1nnnc1SCC1=C(C(=O)O)N2C(=O)[C@@H](NC(=O)[C@H](O)c3ccccc3)[C@H]2SC1 [Cefamandole sodium salt]	-0.486	-0.416	-0.496	0.0398	-0.431	-0.551
CCCCOc1ccc(C(=O)CCN2CCCCC2)cc1 [Dyclonine hydrochloride]	0.717	0.215	0.502	-0.794	0.482	-0.156
O=C(O)CCc1nc(-c2ccccc2)c(-c2ccccc2)o1 [Oxaprozin]	-0.435	-0.524	-0.0363	0.42	-0.35	-0.246
CC[C@]12CCCN3CCc4c(n(c5ccccc45)[C@@](O)(C(=O)OC)C1)[C@@H]32 [Vincamine]	-0.234	0.384	-0.552	-1.23	-0.453	-0.216
C#C[C@]1(O)CC[C@H]2[C@@H]3CCC4=Cc5oncc5C[C@]4(C)[C@H]3CC[C@@]21C [Danazol]	-0.455	-0.444	-0.615	-0.566	-0.449	-0.556
CNCC(O)c1ccc(OC(=O)C(C)(C)C)c(OC(=O)C(C)(C)C)c1 (centres undefined) [Dipivefrin hydrochloride]	0.303	-0.643	1.75	0.0389	0.224	0.0222
